# Screening results (PubChem)
# POLH inh: inhibitors of human DNA polymerase eta. 1.2% of 390,000 active. AID 588591. Potency, µM (highest dose often 114 µM), inactives show top-dose activity change, negative = inhibition, most hits filed as inhibitors. recombinant Pol eta, fluorescent DNA replication assay. Q9Y253; also: potency is read from the fitted curve at half-maximal effect; % is scaled to controls: 0 for no effect and ±100 for the full control effect
#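 Pol eta at 10 nM preincubated with compounds 15 min at room temperature; reaction started with fluorescent substrate (50 nM final) and read kinetically at 0 and 10 min.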
# WRN inhibitor: inhibitors of human WRN helicase; WRN helicase unwinding, fluorescent forked duplex, kinetic; Q14191; 0.46% of 360,000 active; Potency, µM (highest dose often 114 µM), inactives show at the highest dose activity change, negative = inhibition, actives largely listed as inhibitors; also: potency is read from the fitted curve at half-maximal effect; % is scaled to controls: 0 for no effect and ±100 for the full control effect; nearly all actives have a fitted effect of over 55% in size
# Target sequence (Q14191 whole entry, looked up): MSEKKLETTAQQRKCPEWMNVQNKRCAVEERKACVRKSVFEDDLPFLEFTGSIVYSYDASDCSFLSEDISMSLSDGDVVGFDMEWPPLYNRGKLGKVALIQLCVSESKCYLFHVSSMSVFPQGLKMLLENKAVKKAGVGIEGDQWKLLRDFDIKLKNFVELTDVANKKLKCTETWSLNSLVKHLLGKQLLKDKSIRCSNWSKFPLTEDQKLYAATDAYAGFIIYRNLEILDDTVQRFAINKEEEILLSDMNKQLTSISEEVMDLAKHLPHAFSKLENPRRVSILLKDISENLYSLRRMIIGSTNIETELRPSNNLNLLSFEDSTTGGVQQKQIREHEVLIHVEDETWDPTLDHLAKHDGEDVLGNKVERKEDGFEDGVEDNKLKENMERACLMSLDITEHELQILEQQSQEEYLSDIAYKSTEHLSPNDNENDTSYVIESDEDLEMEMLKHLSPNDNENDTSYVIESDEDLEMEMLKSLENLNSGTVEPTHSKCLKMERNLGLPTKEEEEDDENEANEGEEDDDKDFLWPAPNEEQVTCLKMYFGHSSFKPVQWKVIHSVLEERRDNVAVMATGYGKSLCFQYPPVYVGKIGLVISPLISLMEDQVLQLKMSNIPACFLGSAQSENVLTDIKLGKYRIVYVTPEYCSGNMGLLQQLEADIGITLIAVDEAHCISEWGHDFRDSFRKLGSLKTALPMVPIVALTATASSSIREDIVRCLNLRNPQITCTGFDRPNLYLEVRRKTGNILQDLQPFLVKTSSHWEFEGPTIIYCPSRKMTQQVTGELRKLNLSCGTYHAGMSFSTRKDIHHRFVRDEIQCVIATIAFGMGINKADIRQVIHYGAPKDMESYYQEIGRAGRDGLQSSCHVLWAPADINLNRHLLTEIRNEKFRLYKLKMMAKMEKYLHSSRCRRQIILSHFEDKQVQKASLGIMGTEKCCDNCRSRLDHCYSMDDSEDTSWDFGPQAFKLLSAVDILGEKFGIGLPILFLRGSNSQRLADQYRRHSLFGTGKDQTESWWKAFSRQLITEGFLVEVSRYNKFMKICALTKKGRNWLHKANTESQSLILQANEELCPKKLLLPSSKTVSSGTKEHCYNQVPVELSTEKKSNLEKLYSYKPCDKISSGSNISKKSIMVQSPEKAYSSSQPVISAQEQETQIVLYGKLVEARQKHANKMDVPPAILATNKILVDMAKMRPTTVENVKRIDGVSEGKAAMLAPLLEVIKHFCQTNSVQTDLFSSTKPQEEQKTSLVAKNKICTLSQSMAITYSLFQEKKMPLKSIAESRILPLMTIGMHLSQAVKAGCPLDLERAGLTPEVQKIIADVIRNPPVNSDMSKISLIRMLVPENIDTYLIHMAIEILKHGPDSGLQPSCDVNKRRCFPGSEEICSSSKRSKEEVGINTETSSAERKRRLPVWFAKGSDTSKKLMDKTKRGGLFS
#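 Kinetic red-fluorescence monitoring (525/598 nm) tracks WRN helicase activity after 100 nM fluorophore-quencher forked duplex and 2 mM ATP are added to 20 nM enzyme pretreated 15 min at room temperature with compound.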
# Pol kappa inh: blocks human DNA polymerase kappa activity; Q9UBT6; purified Pol kappa, fluorescent DNA synthesis assay, 10 min; Potency, µM (doses to about 107 µM), inactives show at the highest dose activity, negative = inhibition, hits mostly inhibitors; 0.53% of 400,000 active; AID 588579; also: potency is read from the fitted curve at half-maximal effect; % is scaled to controls: 0 for no effect and ±100 for the full control effect
#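 Readout: fluorescence, taken kinetically at 0 and 10 min. Conditions: 10 nM Pol kappa, 15 min RT compound preincubation, 50 nM substrate final. Controls: enzyme-free buffer wells.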
# Pol beta inh: inhibitors of human DNA polymerase beta; 1.3% of 340,000 active; Pol beta primer extension/strand displacement, fluorescence kinetic; P06746; Potency, µM (highest dose often 114 µM), without a hit: at the top dose activity change, negative = inhibition, hits mostly inhibitors; also: potency is read from the fitted curve at half-maximal effect; % is scaled to controls: 0 for no effect and ±100 for the full control effect
#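 Pol beta (10 nM) and compounds were preincubated 15 min at room temperature, then 50 nM substrate (final) started primer extension/strand displacement. Reads were taken at 0 and 10 min; concentration-response data were fitted to a four-parameter Hill equation.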
# PI5P4Ka inh: PI5P4K alpha (human) kinase inhibition. max response, %. 1.2% of 330,000 active. PI5P4Kalpha enzyme, ADP-Glo luminescence, 60 min; active compounds read low. AID 652105. P48426; active = max response of -50% or lower; inconclusive = between -30% and -50%; inactive = -30% or higher; also: value at the top dose of about 77 µM; % is scaled to controls: 0 for no effect and ±100 for the full control effect
#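 Luminescence from ADP-Glo served as readout of PI5P4Kalpha activity in a qHTS format. Reaction: enzyme, substrate, compound, ATP at 5 microM final, 60 min at RT.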
# Pol iota inh: inhibitors of human DNA polymerase iota; Potency, µM (highest dose often 115 µM), without a hit: at the highest dose activity, negative = inhibition, usual class: inhibitors; Q9UNA4; 1% of 390,000 active; Pol iota fluorescent replication assay, 10 min; also: potency is read from the fitted curve at half-maximal effect
#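 Fluorescent replication assay read twice, at 0 min and 10 min after adding 50 nM (final) substrate. Enzyme (10 nM) and compounds were first incubated 15 min at room temperature; enzyme-free buffer wells were negative controls.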
# An asterisk follows results filed as active; ? = inconclusive; · = not tested or not shown; ! = a repeat was not active; [ ] = another dose, or the depositor's remark. In the library only some 2.8% were active in any assay of this set; here they are far more common. Unless noted, calls follow the shape of the dose curve; as a rule, active = well fitted curve in the direction sought with a large enough effect; inconclusive = small, poorly fitted or top-dose-only effect, or another doubt; inactive = no such curve, though single readings can be large; an effect the other way counts as inactive or inconclusive.
SMILES,POLH inh,WRN inhibitor,Pol kappa inh,Pol beta inh,PI5P4Ka inh,Pol iota inh
CCC1(c2ccccc2)NC(=O)N(CC(=O)NCc2ccc(OC)cc2)C1=O (stereo unspecified),-15%,-5%,-6%,6%,4,164%
Cc1cc(NC(=O)c2ccc(-c3ccc(Br)cc3)o2)cc(-c2nc3ncccc3o2)c1O,-19%,·,-7%,8%,·,30%
CCN=C1S/C(=C\c2cc(Cl)c(OC)c(OC)c2)C(=O)N1CC,-8%,1%[57.1 µM],-3%,19%,-8,?
Cc1cc(C)c2nc(Cl)c(CN(Cc3ccco3)C(=O)Nc3ccccc3C)cc2c1,-7%,-13%,-8%,1%,·,89µM*
CCc1ccc(OCCCCn2c(CCNC(=O)C3CCCCC3)nc3ccccc32)cc1,·,·,-6%,·,·,15%
CCN(CC1CCCO1)C(=O)c1cc(COc2ccccc2SC)on1 (stereo unspecified),-3%,-28%,-8%,1%,-12,0%
CCCCn1c(NS(=O)(=O)c2ccc(C)cc2)c(S(=O)(=O)c2ccccc2)c2nc3ccccc3nc21,-29%,-19%,-22%,-27%[57.1 µM],-4,10µM*
O=C(O)CSc1ncnc2sc3c(c12)CCC3,?,-9%,-18%,?,-68*,-6%
O=C(Cn1cc(S(=O)(=O)N2CCN(c3ccccc3F)CC2)c2ccccc2c1=O)Nc1cccc(C(F)(F)F)c1,-20%,·,3%,-1%,·,42%
CCOc1ccc(NC(=O)c2ccc3c(c2)N(Cc2ccc(F)cc2)C(=O)CS3=O)cc1 (stereo unspecified),-28%,-2%,11%,-23%,-5,33%
O=c1c2ccccc2sn1-c1nccs1,-5%,25µM*,6%,-8%,-81*,61%
Cc1ccc(-c2ccc(=O)n(CC(=O)N3CCN(c4cccc(C)c4)C(C)C3)n2)cc1 (stereo unspecified),-18%,-7%,-12%,4%,·,79µM*
O=C(NCC(=O)N1CCN(c2ccccc2O)CC1)c1ccc2c(c1)OCO2,?,2%[11.6 µM],-12%,?,-21,50µM*
CCOC(=O)C1CCN(Cc2cc(C(C)(C)C)c(O)c(C(C)(C)C)c2)CC1,-23%,1%[57.1 µM],6%,5%,2,7%
COc1cc(N=Nc2c(O)c3ccccc3[nH]c2=O)c(OC)cc1N=Nc1ccccc1,-19%,0%,-3%,?,-17,-4%
O=C(C[n+]1cccc2cccc(O)c21)c1ccc(Br)cc1,·,·,6%,·,·,24%
O=C(Nc1nnc(S(=O)(=O)N2CCc3ccccc32)s1)c1ccccc1Cl,-16%,·,1%,-9%,·,27%
O=C1CCCC2=C1Sc1ccc(Cl)cc1N2,0%,-10%,-1%,-26%,-10,-17%
O=C(CCCN1C(=O)/C(=C/c2cccc(Br)c2)SC1=S)NCCCN1CCOCC1,-22%,-3%,-6%,0%,-5,?
CCOc1ccc(CNC(=O)Cn2nc(C)c3sc4ccccc4c3c2=O)cc1,-12%,·,-12%,89µM*,·,13%
Cc1ccc(C)c(-n2c(CCC(=O)O)ccc2-c2ccc(Cl)cc2)c1,14%,·,4%,7.9µM*,·,-16%
COC(=O)C1CCN(C(=O)COC(=O)CNS(=O)(=O)c2ccc(SC)c([N+](=O)[O-])c2)CC1,?,-10%[11.6 µM],-41%,·,-21,79µM*
O/C(=C\c1nc2ccccc2nc1/C=C(\O)c1ccccc1)c1ccccc1,-1%,45µM*,0%,-11%,-6,31%
O=C(O)c1ccc2c(=O)[nH]c(CN3CCOCC3)nc2c1,-11%,-17%,-6%,-15%,?,11%
O=C(NN=Cc1c[nH]c2ccccc12)NN=Cc1c[nH]c2ccccc12,-12%,-20%,·,·,-89*,·
SMILES,POLH inh,WRN inhibitor,Pol kappa inh,Pol beta inh,PI5P4Ka inh,Pol iota inh
O=C1CSC(c2ccccc2[N+](=O)[O-])N1CCc1ccccc1 (stereo unspecified),-22%,-6%,3%[60.1 µM],36%,0,7%
COc1ccc(/C=N\NC(=O)C2C(=O)NCC2c2ccccc2)cc1O (stereo unspecified),-14%,-23%,-7%,-2%,-57*,-8%
COc1cc(N(C)C)cc(CN(C)CCc2ccc([N+](=O)[O-])cc2)c1O,·,·,3µM*,·,·,·
CCC[C@@H]1CCCO[C@@](C(=O)NCCN2CCOCC2)(C(F)(F)F)C1,-24%,2%,0%,·,2,43%
Cc1ccc(OCc2nc(-c3ccc(C(=O)N4CCN(c5cc(Cl)ccc5C)CC4)cc3)oc2C)cc1,-2%,·,6%,-2%,·,5%
OCC[C@@H]1C[C@@H](O)[C@H](O)[C@@]2(CCCCO2)O1,-6%,-3%,-12%,·,1,16%
CCc1ccc(CNC(=O)C2CCCN(c3nnc(C)c4c(C)n(-c5ccccc5)nc34)C2)cc1 (stereo unspecified),?,1%,-2%,50µM*!,-4,33%
C=CCn1c(SCC(=O)Nc2nnc(C)s2)nnc1C1CC1,?,-7%,-33%,25µM*,3,?
CCOC(=O)c1sc2nc(-c3ccco3)c3c(c2c1N)CC(C)(C)OC3,?,?,-15%,40µM*,?,-10%
CC(=O)NCCn1c(SCc2ccccc2F)nc2ccccc2c1=O,-24%,5%,-11%,21%,·,-6%
O=C(/C=C\c1ccco1)Nc1cc([N+](=O)[O-])ccc1F,2%,7%,-14%,-10%,-6,10%
O=C(NNC(=O)c1ccccc1Cl)c1cccs1,-7%,0%,8%,-2%,1,-6%
COC(=O)CCC(=O)OC1(C)C(=O)C2=CN(C3CC3)C(c3ccc(OC)cc3)=CC2=C(Br)C1=O (stereo unspecified),79µM*,-8%,-24%,·,-3,?
C=CCn1c(SCC(=O)N(CC)C2CCS(=O)(=O)C2)nc2cc(C(=O)O)ccc2c1=O (stereo unspecified),0%,-3%,-17%,·,-64*,-4%
O=C(c1cccc(-c2ccc(O)cc2)c1)N1CCN(c2ccc(F)cc2)CC1,-22%,11%[57.1 µM],-15%,0%,-4,86%
S=C1NC(c2ccccc2)N2C(=S)NC(c3ccccc3)N12 (stereo unspecified),-15%,-4%,-4%,-19%,-81*,-1%
CN(C)/C=C/C(=O)c1ccc(-c2ccc(Cl)cc2Cl)o1,-19%,-10%,-14%,32µM*,-64*,92%
CCSc1nc(-c2ccccc2)c(C#N)c(=O)[nH]1,-4%,-7%[57.1 µM],-10%,?,·,2%
CC(C)(C)c1ccc(/C=N/Nc2nncn2N)cc1,-7%,3%[11.6 µM],-3%,-19%,-1,3.2µM*
